Measured values published in ChEMBL document CHEMBL3988442, “University of Dundee, Small-Polar-MMV Screening Library” (2021).

Each compound was assayed against AMP-activated protein kinase, AMPK (Homo sapiens) (UniProt P54646+O43741+P54619+Q9UGJ0+Q9Y478+Q13131+Q9UGI9) (assay: AMP-dependent Kinase enzyme assay. An in vitro enzyme assay that detects ADP turnover that is directly proportional to AMPK activity. This uses naive AMPK that is activated during the assay with MK-8722). Conditions: 30 µM.
Assay type: functional
Set-up: scale not given: direction of the effect not stated beside the values

SMILES | Percent Effect [%]
COc1ccc(NC(=O)c2cnc(C3CCN(C)CC3)nc2C)cc1 | 3.65
CCOC(=O)C(C)Nc1ccc(CCN2CCOCC2)cc1 (stereo not given) | -1.34
CNC(=O)c1sc(C(NC(=O)c2ccccc2)C2CC2)nc1C (stereo not given) | -1.61
CC1(C)COCCN1C(=O)Cc1cc(Cl)c2c(c1)OCCO2 | 10.7
O=C(CCN1CCOCC1)Nc1cccc(CNCc2ccsc2)c1 | -5.46
Cn1cc(NC(=O)Cc2ccccc2Br)cc1C(N)=O | 3.12
Cc1[nH]c2c(F)cccc2c1CC(=O)NC1CCCCNC1=O (stereo not given) | 10.4
CC(O)CN1CCN(Cc2coc(-c3ccccc3)n2)CC1 (stereo not given) | -7.2
CC(C)N(C)S(=O)(=O)c1ccc2c(c1)CCN(C(=O)c1ccccn1)C2 | -446
Cc1ccc(OCc2occc2C(=O)N2CCCCC(N)C2)cc1 (stereo not given) | 5.88
COc1ccc(OCc2noc(CN(C)C3CCS(=O)(=O)C3)n2)cc1 (stereo not given) | -2.23
CCN(CCNS(=O)(=O)C1CCOCC1)C(=O)OC(C)(C)C | 1.64
CCc1ccc(CN2CCOC(Cc3cccc(F)c3)C2)nc1 (stereo not given) | 5.27
CC(N)C(=O)N1CCC(Oc2cccc(C(F)(F)F)c2)CC1 (stereo not given) | -2.71
Cc1ccc2nc(C(=O)N3CC(n4nc(C)cc4C)C3)cn2c1 | -4.01
CNC(=O)COC(=O)c1cccc(-n2ccc(C(F)(F)F)n2)c1 | 5.41
COCc1cccc(NCc2cccnc2)c1 | 0.23
CC(C)(CN1CCC2(CCCNC2)C1)N1CCOCC1 (stereo not given) | -0.439
CS(=O)(=O)CCN1CCSCC1c1ccc(Cl)cc1 (stereo not given) | -2.02
Cc1ccc(F)c(C(=O)Nc2c(C(N)=O)n[nH]c2C)c1 | 9.84
